Assay outcomes from PubChem.
This is a sample that favours compounds with a hit; in the whole collection about 18% have one here.
GCN5L2 inh: inhibitors of human GCN5L2 histone acetyltransferase. Q92830. GCN5L2 HAT assay, ThioGlo1 CoA-SH fluorescence. Potency, µM (highest dose often 58.9 µM), most hits filed as inhibitors. hit rate 0.21% among 390,000. AID 504327
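Fluorescence readout, Ex340nm/Em540nm: ThioGlo1 (50uM final) reacts with free CoA thiol released as 20nM GCN5L2 acetylates H3(1-25) peptide (75uM) using acetyl-CoA (70uM). Compound and enzyme sat 15 min beforehand; 20 min room-temperature reaction.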
TDP1 cell CPT: growth inhibition of DT40 Tdp1-/-;hTDP1 cells with camptothecin (screen for TDP1 inhibitors); AID 686979; chicken DT40 Tdp1-/-;hTDP1 cells + 20 nM CPT, ATP luminescence, 48 h; hit rate 12% among 420,000; Potency, µM (titrated, usually from 46.2 µM), actives largely listed as inhibitors; further: nearly all actives have a fitted effect of over 55% in size
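Cell growth measured by CellTiter-Glo luminescence after a minimum 48 h, 37 C compound exposure with 20 nM CPT in Tdp1-knockout DT40 cells stably expressing hTDP1, seeded 400/well; qHTS titration format.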
TDP1 cell noCPT: qHTS for Inhibitors of human tyrosyl-DNA phosphodiesterase 1 (TDP1): qHTS in cells in absence of CPT | DT40 Tdp1-/- hTDP1 cells, no CPT, ATP luminescence, 48 h | Potency, µM (doses to about 46.2 µM), most hits filed as inhibitors | hit rate 15% among 420,000; further: nearly all actives have a fitted effect of over 55% in size
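A cellular qHTS used chicken DT40 cells lacking endogenous Tdp1 but carrying stably transfected human TDP1. Compounds were applied without camptothecin, and cell growth kinetics were judged by ATP-dependent luminescence after ≥48 hr.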
PLK1 PBD block: PLK1 (human) polo-box domain binding inhibition; P53350; Plk1 PBD binding of FITC phosphopeptide, fluorescence polarization; Potency, µM, hits mostly inhibitors; hit rate 2.8% among 360,000; AID 720504; further: series mostly up to about 57 µM; nearly all actives have a fitted effect of over 65% in size
VDR inh: inhibitors of human vitamin D receptor | Potency, µM, hits mostly inhibitors | VDR-SRC2-3 peptide fluorescence polarization, 2 h | hit rate 0.93% among 400,000 | AID 504847
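Measured by FP: displacement of SRC2-3 coactivator peptide from VDR by library compounds, following a two-hour ambient incubation.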
TDP1 inh: inhibitors of human tyrosyl-DNA phosphodiesterase TDP1 | Q9NUW8 | recombinant TDP1, AlphaScreen DNA substrate cleavage | Potency, µM (doses to about 130 µM), usual class: inhibitors | hit rate 0.28% among 350,000 | AID 485290; further: nearly all actives have a fitted effect of over 40% in size
Target sequence (Q9NUW8 whole entry, looked up): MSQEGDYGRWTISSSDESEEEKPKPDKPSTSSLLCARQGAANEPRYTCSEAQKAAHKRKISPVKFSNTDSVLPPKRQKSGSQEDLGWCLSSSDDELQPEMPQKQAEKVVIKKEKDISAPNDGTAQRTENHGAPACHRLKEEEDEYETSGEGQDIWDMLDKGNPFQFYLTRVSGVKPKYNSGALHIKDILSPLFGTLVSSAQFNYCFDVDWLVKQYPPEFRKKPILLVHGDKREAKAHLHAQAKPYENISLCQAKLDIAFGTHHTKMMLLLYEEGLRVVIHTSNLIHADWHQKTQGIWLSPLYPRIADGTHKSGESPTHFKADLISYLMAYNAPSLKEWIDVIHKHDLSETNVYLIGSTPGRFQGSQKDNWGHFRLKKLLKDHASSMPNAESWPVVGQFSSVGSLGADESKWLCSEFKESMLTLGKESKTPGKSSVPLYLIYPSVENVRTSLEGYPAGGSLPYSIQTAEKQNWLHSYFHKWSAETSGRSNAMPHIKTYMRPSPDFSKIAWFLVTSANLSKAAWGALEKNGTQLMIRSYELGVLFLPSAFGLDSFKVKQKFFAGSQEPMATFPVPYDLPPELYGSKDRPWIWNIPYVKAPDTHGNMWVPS
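Compounds were preincubated with Tdp1 (1 nM final) for 15 min at room temperature before substrate (15 nM final) started a 5 min reaction; beads (10 ug/ml final) were then added for 10 min before AlphaScreen detection.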
Hits are given with their value; - = inactive; ? = inconclusive; . = not tested or not shown; [ ] = remark or other dose. The call rests on the fitted dose curve; in most records, active means well fitted curve in the direction sought with a large enough effect; inconclusive means small, poorly fitted or top-dose-only effect, or another doubt; inactive means no such curve, though single readings can be large; an effect the other way counts as inactive or inconclusive.

SMILES | GCN5L2 inh | TDP1 cell CPT | TDP1 cell noCPT | PLK1 PBD block | VDR inh | TDP1 inh
COc1ccc(Br)c2c1-c1nc(NC(=O)c3ccc(F)cc3)sc1C2 | - | ? | ? | . | - | -
Cc1cc(C)nc(SCc2nnc(SCC#N)n2-c2cccc(Cl)c2)n1 | - | ? | 21µM | - | - | -
CCS(=O)(=O)N1CCc2cc(C(=O)Nc3cccc(Cl)c3C)ccc21 | - | ? | ? | . | - | -
CCC1CCCCN1S(=O)(=O)c1ccc(NC(=O)c2snnc2C)cc1 (configuration not stated) | - | ? | ? | - | - | -
COc1cc(/C=C/C(=O)OCC(=O)Nc2ccc3[nH]c(=O)[nH]c3c2)ccc1OC(F)F | . | - | - | - | . | .
CC(C)CC(COCc1ccc(Cl)cc1)N1CCN(C(=O)c2cccc(C(F)(F)F)c2)CCC1=O (configuration not stated) | - | 16.4µM | 20.6µM | - | - | -
CC1CCC(NC(=O)CCN2C(=O)C3C4C=CC(C4)C3C2=O)CC1 (configuration not stated) | - | - | - | - | - | -
COc1ccc(OC)c(N(CC(=O)NCCSCc2ccco2)S(=O)(=O)c2ccccc2)c1 | - | ? | 14.6µM | - | - | .
COc1cccc(N(CC(=O)N2CCN(C)CC2)S(=O)(=O)c2ccc(C)cc2)c1 | - | - | - | - | - | -
COc1ccccc1NC(=O)CCC(=O)OCc1ccc(Cl)cc1 | - | - | - | - | - | -
O=[N+]([O-])c1ccc2c(c1)c(-c1ccccc1)nc1nncn12 | - | - | 7.3µM | - | - | -
CC(=O)c1cccc(-c2ccnc3c2CC(C(=O)Nc2cccnc2)O3)c1 (configuration not stated) | . | - | - | - | . | .
CCOC(=O)N1CCc2c(sc3c2C(=O)NC(c2ccccc2)N3)C1 (configuration not stated) | - | 6.51µM | 3.26µM | ? | - | -
CCOc1ccc(NC(=O)CN2C(=O)COc3ccc(S(=O)(=O)N4CCCCC4)cc32)cc1 | - | ? | - | 27µM | - | -
Cc1ccc(S(=O)(=O)Oc2cccc(/C=N/n3cnnc3)c2)cc1 | - | 8.2µM | 8.2µM | - | ? | -
O=[N+]([O-])c1ccc(Sc2nccn2Cc2ccccc2)c([N+](=O)[O-])c1 | - | 6.51µM | 5.8µM | - | - | -
COc1cccc(C(=O)Nc2ccc3nc(SCCOc4ccccc4)sc3c2)c1 | - | ? | ? | . | - | -
COc1ccc(N2CCN(S(=O)(=O)c3ccc(C4CCCCC4)cc3)CC2)cc1 | - | . | . | . | - | -
CN(C(=O)CSc1nc2ccccc2c(=O)n1-c1ccc(F)cc1F)C1CCS(=O)(=O)C1 (configuration not stated) | - | - | - | - | - | -
CCN1CCN(C(=S)c2ccc(OC)cc2)CC1 | - | - | - | 9.5µM | - | -
COc1ccc2c(c1)C(=NN)c1cc(OC)ccc1-2 | - | 16.4µM | ? | - | - | -
Cc1ccc(-c2nc(S(=O)(=O)c3ccc(Cl)cc3)c(N3CCCCC3)o2)cc1 | - | - | ? | . | - | -[12.3 µM]
CCOC(=O)/C(C#N)=N/Nc1ccccc1C#N | - | 8.2µM | 21µM | - | - | .
CCOc1ccccc1N(CC(=O)NC1CCCC1)S(=O)(=O)c1ccc(C)cc1 | - | ? | 21µM | - | - | -[0.0935 µM]
CCCC(=O)N1CCCC(c2cc(C(=O)NCc3ccccc3)no2)C1 (configuration not stated) | . | - | - | - | . | .
CC(C)(C)OC(=O)NCCCCCc1nnc(SCc2ccc(F)cc2)o1 | - | ? | 23.1µM | - | - | -
C/C(=N\NC(=O)c1cccnc1)c1ccc(OC2OCCOC2Oc2ccc(/C(C)=N/NC(=O)c3cccnc3)cc2)cc1 (configuration not stated) | - | ? | 21µM | 30µM | 40µM | -
